Structures are written as SMILES. Activity calls are given as the source filed them. The calls were made as follows: active = hit-call score of the fitted dose curve at least 0.9, where 1 is the maximum; inactive = score below 0.9.

This experiment is described as follows: ATG_Oct_MLP_CIS: Attagene CIS-FACTORIAL HepG2 Assay for human Octamer-Binding Transcription Factor (Oct) (AID 2282993). The following applies: HepG2 Attagene cis-factorial Oct reporter, mRNA; actives raise or lower the signal. The protocol:
ATG_CIS is a cell-based, multiplexed-readout assay that uses HepG2, a human liver cell line, with measurements taken at 24 hours after chemical dosing in a 24-well plate.ATG_Oct_MLP_CIS is one of 52 assay component(s) measured or calculated from the ATG_CIS assay. It is designed to make measurements of mRNA induction, a form of inducible reporter, as detected with fluorescence intensity signals by Reverse transcription polymerase chain reaction (RT-PCR) and Capillary electrophoresis technology.Data from the assay component ATG_Oct_MLP_CIS was analyzed into 1 assay endpoint. This assay endpoint, ATG_Oct_MLP_CIS, was analyzed with bidirectional fitting relative to DMSO as the negative control and baseline of activity. Using a type of inducible reporter, measures of mRNA for gain or loss-of-signal activity can be used to understand the reporter gene at the transcription factor-level as they relate to the gene POU2F1. Furthermore, this assay endpoint can be referred to as a primary readout, because this assay has produced multiple assay endpoints where this one serves a reporter gene function. To generalize the intended target to other relatable targets, this assay endpoint is annotated to the dna binding intended target family, where the subfamily is POU domain protein.
Human liver HepG2 cells are transiently transfected with multiple reporter transcription units (MRTUs) in 6-well plates using FuGene 6 reagent (Roche; 3 ml FuGene/1 mg DNA). The MRTU constructs are regulated by a cis-regulating element (promoter). […] A major difference between the CIS and TRANS system is that in CIS activities of endogenous TFs are measured, whereas the TRANS assay evaluates changes in activities of exogenous, chimeric NR-Gal4 proteins. […] At the end of 24 hour incubation, total RNA was isolated using TriZol reagent (Invitrogen). The isolated RNA is then reverse-transcribed using oligo(dT) primer and Mo-MLV reverse transcriptase (Invitrogen) with DNAse I (Ambion) treatment for 30 min. The one-tenth of the produced cDNA was amplified by PCR using Taq DNA polymerase (Invitrogen) and two reporter sequence-specific primers. The PCR products were fluorescently labeled by primer extension with 6-arboxyfluorescein (6-FAM) 5'-labeled reporter sequence-specific primer (2 min at 95 C, 20 s at 68 C and 10 min at 72 C) and these products were digested with 5U of HpaI (New England Biolabs) for 2h at 37 C. The fragments were purified using Qiaquick PCR columns (Qiagen), analyzed on an ABI 3130xL genetic analyzer (Applied Biosystems) with peak positions identified by using a set of X-rhodamine (ROX)-labeled MapMarker1000 molecular weight standards (BioVentures). The raw capillary electrophoresis data was processed using Attagraph software (Attagene).
In the case of `CCCCOCCOCCOC(=O)CCCCC(=O)OCCOCCOCCCC`, the outcome was inactive.

For the compound `CC(=O)Nc1ccc(N=Nc2cc(C)ccc2O)cc1`, the result was inactive.

Consider `OC[C@@H](O)[C@@H](O)[C@H](O)[C@@H](O)CO`, for which the result was inactive.

In the case of `CCCCNc1ccccc1`, the compound was called inactive.

Regarding `FC(F)(F)C(F)(F)C(F)(F)C(F)(F)C(F)(F)C(F)(F)CCS`, the result was inactive.

In the case of `CCN(Cc1cccc(S(=O)(=O)O)c1)c1ccc(C(=C2C=CC(=[N+](CC)Cc3cccc(S(=O)(=O)O)c3)C=C2)c2ccc(O)cc2S(=O)(=O)[O-])cc1`, the result was inactive.

As to `CC(CCl)OP(=O)(OC(C)CCl)OC(C)CCl` (stereo not given), the compound was called inactive.

As for `FC(F)(F)C(F)(F)C(F)(F)C(F)(F)C(F)(F)C(F)(F)C(F)(F)C(F)(F)F`, the result was inactive.

Turning to `CC/C=C\CCOC(=O)c1ccccc1`, the compound was classed as inactive.

As for `C1COCCN1`, the outcome was inactive.

Regarding `FC(F)(F)C(F)(F)C(F)(F)C(F)(F)C(F)(F)CCI`, the compound was classed as inactive.

As to `FC(F)(F)C(F)(F)C(F)(F)C(F)(F)C(F)(F)C(F)(F)C(F)(F)I`, the compound was classed as inactive.

As for `C=C(C)C(=O)OCC(F)(F)C(F)(F)C(F)(F)C(F)(F)C(F)(F)C(F)(F)C(F)(F)F`, the call was inactive.

Turning to `C=CC/C=C/C/C=C/C/C=C/C`, the compound was called inactive.

Take `O=C(O)C(F)(F)C(F)(F)C(F)F`: the result was inactive.

Turning to `OCC(F)(F)C(F)(F)C(F)(F)C(F)(F)C(F)(F)C(F)(F)F`, the result was inactive.

On to `CCc1c(Br)c(Br)c(Br)c(Br)c1Br`, for which the compound was called inactive.

With `O=S(=O)(O)c1ccc2ccccc2c1`, the result was inactive.

Regarding `[Co]`, the call was inactive.

For `OCC(F)(F)C(F)(F)C(F)(F)C(F)F`, the result was inactive.

Turning to `C#C[C@]1(O)CC[C@H]2[C@@H]3CCc4cc(OC)ccc4[C@H]3CC[C@@]21C`, the result was inactive.

Consider `OCC(F)(F)C(F)(F)C(F)(F)C(F)(F)C(F)(F)C(F)F`, for which the call was inactive.

Consider `CCC(=O)OCCc1ccccc1`, for which the compound was classed as inactive.

As to `CCCCCCCOC(=O)c1ccccc1C(=O)OCCCCCCC`, the compound was called inactive.

As for `COC(OC(C)=O)c1ccccc1` (stereo not given), the compound was classed as inactive.

On to `FC(F)(F)C(F)(F)C(F)(F)C(F)(F)C(F)(F)C(F)(F)C(F)(F)Br`, for which the compound was classed as inactive.

With `CC(C)c1ccccc1N`, the outcome was inactive.

For the compound `CCCCCC=O`, the compound was called inactive.

Take `O=P(O)(O)OCCC(F)(F)C(F)(F)C(F)(F)C(F)(F)C(F)(F)C(F)(F)F`: the result was inactive.

On to `Oc1ccc(Nc2ccccc2)cc1`, for which the compound was classed as inactive.

For `FC(F)(F)C(F)(F)C(F)(F)N(C(F)(F)C(F)(F)C(F)(F)F)C(F)(F)C(F)(F)C(F)(F)F`, the result was inactive.

In general, AC50 refers to the concentration at which the activity in the assay is half-maximal. Consider `Nc1ccc(Oc2cccc(Oc3ccc(N)cc3)c2)cc1`, for which the AC50 is 24.9 µM (active).

In the case of `CCCCCCOC(=O)c1ccccc1O`, the compound was classed as inactive.

As to `COC(=O)CCC(F)(F)C(F)(F)C(F)(F)C(F)(F)F`, the call was inactive.

Regarding `O=S(=O)(OCCOC(F)(F)F)C(F)(F)F`, the compound was called inactive.

`OCC(F)(F)C(F)(F)C(F)(F)F`: the call was inactive.

Turning to `O=C(O)C(F)(F)C(F)(F)C(F)(F)C(F)(F)C(F)(F)C(F)(F)C(F)(F)C(F)(F)C(F)(F)C(F)F`, the outcome was inactive.

As for `CCCCCCCCCCCCCCCC[N+](C)(C)Cc1ccccc1`, the call was inactive.

As to `O=C(O)C(F)(F)C(F)(F)C(F)(F)C(F)(F)F`, the result was inactive.

On to `O=C(O)C(F)(F)C(F)(F)C(F)(F)C(F)(F)C(F)(F)C(F)(F)C(F)(F)C(F)(F)C(F)(F)C(F)(F)C(F)(F)C(F)(F)C(F)(F)F`, for which the call was inactive.

These data come from PubChem BioAssay (EPA / NIEHS).
